Measured values published in PubChem BioAssay AID1362 (SRMLSC, 2008).
Hit rate of the full screen: of about 190,000 compounds, about 4,000 (2.1%) were called active. No stated cut-off is given here; in the data, active means inhibition above about 58%; inactive means the rest, inconclusive results apart; tested in S. cerevisiae. The sample as a whole holds a higher share of actives than the screen did.

Experiment: growth inhibition of WT strain, primary screen, mitochondrial fusion inhibitor project, WT and mutant strains, chemical genetic (AID 1362)
Settings: mitochondrial fusion phenotypic screen, at 10 µM
[1] = WT strain, growth inhibition, stronger effect = higher value

Row | Structure (SMILES) | inhibition [1] | inhibition (mutant strain inhibition) [%]
1 | O=C(CCc1ccccc1)NCc1cccnc1 | -0.16% (inactive) | 17.5
2 | CCCOc1ccc(C(=O)NCCc2ccccc2)cc1 | -6.25% (inactive) | -16.2
3 | CCC(C(=O)OCC(=O)Nc1ccc(C(=O)Nc2ccc(OC)cc2)cc1)c1ccccc1 (stereo not given) | 12.9% (inactive) | -13.4
4 | COCCn1c(CN(Cc2ccccc2)Cc2ccccc2)nc2c1c(=O)n(C)c(=O)n2C | 13% (inactive) | -1.28
5 | O=C(Nc1cccc(F)c1)N1C2CCC1CC(O)(c1cccnc1)C2 (stereo not given) | -6.02% (inactive) | -8.29
6 | Cc1ccc(OCc2n[nH]c(=S)n2-c2ccc(C)cc2)cc1 | 69.9% (active) | 60.1
7 | CC1CCN(c2ccc([N+](=O)[O-])cc2C(N)=O)CC1 | 3.04% (inactive) | -16.1
8 | CCCNC(=O)Nc1ccccc1C(=O)Nc1ccc(OC)cc1 | -0.69% (inactive) | -0.17
9 | CC(=O)Nc1ccc(S(=O)(=O)N(C)c2ccc(OCC(=O)OCC(=O)N3CCCCC3)cc2)cc1 | 0.1% (inactive) | -22.2
10 | O=C(NCc1ccccn1)Nc1ccc(F)cc1 | -29.6% (inactive) | -0.93
11 | COc1cccc(/C=N/Nc2cc(C)nc(-c3ccccc3O)n2)c1O | 51.6% (inactive) | 48.3
12 | CS(=O)(=O)N(CC(=O)N1CCN(Cc2ccc3c(c2)OCO3)CC1)c1ccc2c(c1)OCO2 | -12% (inactive) | -4.62
13 | C/C(=C\c1ccco1)CN1CCC(N2CCC(C(=O)N3CCOCC3)CC2)CC1 | -2.61% (inactive) | 2.35
14 | O=S(=O)(c1ccc(-c2ccccc2)cc1)N1CCCC1 | -9.92% (inactive) | -14.9
15 | O=C(CN1C(=O)/C(=C\c2ccc(C(F)(F)F)cc2)Sc2ccccc21)NCc1ccco1 | 49% (inactive) | 3.15
16 | Cc1ccc(S(=O)(=O)Nc2nc(N)n(-c3ccccc3)n2)cc1 | -0.46% (inactive) | 3.67
17 | CC(Sc1nc2ccccc2c(=O)n1Cc1ccco1)C(=O)c1ccccc1 (stereo not given) | 69.4% (active) | 31.3
18 | c1ccc2sc(NN=C3CCCC3)nc2c1 | 1.96% (inactive) | -13.6
19 | O=S1(=O)CCC(NC(=S)SCc2ccccc2Br)C1 (stereo not given) | -2.13% (inactive) | 13.4
20 | CNC(=O)CN1C(=O)c2ccccc2S1(=O)=O | 12.2% (inactive) | -7.85
21 | Cc1cc(C)cc(C(=O)NC2C(=O)N3C(C(=O)O)=C(CSc4nnc(C)s4)CSC23)c1 (stereo not given) | 4% (inactive) | -0.51
22 | Cc1ccc2nc(-c3ccccc3)cc(C(=O)O)c2c1 | 3.84% (inactive) | 0.25

Row | Structure (SMILES) | inhibition [1] | inhibition (mutant strain inhibition) [%]
23 | COc1cc(/C=C/C(=O)OCC(=O)Nc2cccc(Oc3ccccc3)c2)ccc1O | 68.3% (active) | 29
24 | COCCCNC(=O)Cn1c(=O)n(Cc2ccccc2Cl)c(=O)c2cc(OC)c(OC)cc21 | -6.28% (inactive) | 4.75
25 | Cn1c(=O)c2c(nc(SCC(=O)Nc3ccccc3N3CCCCC3)n2C)n(C)c1=O | 12.6% (inactive) | -10.4
26 | CC(CN1CCOCC1)c1ccccc1 (stereo not given) | -5.68% (inactive) | 13.1
27 | COc1ccccc1NC(=O)C1=C(C)Nc2nnnn2C1c1cccc(Br)c1 (stereo not given) | -12.6% (inactive) | -7.01
28 | COc1ccc(NC(=O)c2ccccc2CC[N+](=O)[O-])cc1 | 1.85% (inactive) | 1.42
29 | CC(/C=C/c1ccccc1)=N\NC(=O)C1CC1(C)c1ccccc1 (stereo not given) | 71.7% (active) | 59.3
30 | C=CCOc1c(CNn2cn[nH]c2=S)cccc1OC | -4.69% (inactive) | -6.27
31 | CCn1c(=S)[nH]c2sc3c(c2c1=O)CCCCC3 | 44.5% (inactive) | 47.1
32 | COc1cccc(C(=O)N2CCCC(CCC(=O)NCc3ccc(F)c(F)c3)C2)c1 (stereo not given) | -18.6% (inactive) | 0.91
33 | O=C(Nc1nnc(-c2ccccc2)o1)c1cc(-c2cccs2)nc2ccccc12 | 70.4% (active) | 64.4
34 | COC(=O)c1sc(NC(=O)c2csc3c2CCCC3)nc1C | 16.5% (inactive) | 0.86
35 | O=C(N/N=C/c1c(Cl)[nH]c2ccccc12)c1sc2ccccc2c1Cl | 61.8% (active) | 41.3
36 | Fc1cccc(Cl)c1CSc1ccc(-c2ccco2)nn1 | 75.3% (active) | 67.7
37 | Fc1ccc(N2CCN(Cc3cnc(Oc4ccc(Br)cc4)s3)CC2)cc1 | 59% (active) | 34
38 | CC(C)(CNCC(O)c1ccccc1)N1CCOCC1 (stereo not given) | 64% (active) | 5.08
39 | COc1cccc(N(CC(=O)Nc2cccc(N(C)S(C)(=O)=O)c2)S(C)(=O)=O)c1 | -5.64% (inactive) | 2.31
40 | Cc1ccc(C2C3=C(Nc4[nH]n(-c5ccccc5)c(=O)c42)c2ccccc2C3=O)cc1 (stereo not given) | -0.51% (inactive) | -6.48
41 | O=C(NCCOc1ccccc1)c1ccccc1 | 3.33% (inactive) | 5.23
42 | CCN(C(=O)CN1CCN(Cc2ccccc2)CC1)c1c(N)n(Cc2ccccc2)c(=O)[nH]c1=O | -4.65% (inactive) | 11.9
43 | O=C(CSc1nnc(-c2cccs2)n1-c1ccccc1)N1CCN(C(=O)c2ccco2)CC1 | -17.6% (inactive) | -21.2
44 | COc1ccnc(Oc2ccccc2)c1-c1ncn[nH]1 | 3.65% (inactive) | 2.35

Row | Structure (SMILES) | inhibition [1] | inhibition (mutant strain inhibition) [%]
45 | CCOC(=O)c1cnc2[nH]c3ccccc3n2c1=O | 2.43% (inactive) | -12.9
46 | COn1c(-c2ccc(Cl)cc2Cl)nc2ncccc21 | 6.69% (inactive) | 2.12
47 | C/C(=N\NC(=S)NC1CCCCC1)c1ccc(C)o1 | 76.5% (active) | 64.5
48 | CCOC(=O)Cc1csc(SCC(=O)NC(C)C23CC4CC(CC(C4)C2)C3)n1 (stereo not given) | 59.2% (active) | 26.1
49 | OCC1(CCc2ccccc2)CCN(Cc2ccc3nsnc3c2)CC1 | 9.84% (inactive) | 25.4
50 | CN(C)CCCN1C(=O)CSC1c1ccc([N+](=O)[O-])cc1 (stereo not given) | -4.48% (inactive) | 1.39
51 | CCN=C1SC(CC(=O)Nc2ccc(C)cc2)C(=O)N1CC (stereo not given) | -14.8% (inactive) | 6.26
52 | Cc1ccc2c(c1)C1CN(C)CCC1N2C(=S)Nc1ccc(OC(F)F)cc1 (stereo not given) | 17.8% (inactive) | 8.65
53 | O=C(Nc1nnc(SCc2ccc(Cl)cc2Cl)s1)C1COc2ccccc2O1 (stereo not given) | 56.1% (inactive) | 17.9
54 | Cc1ccc(NC(=O)N2CCC(c3nc4c(nnn4Cc4c(F)cccc4Cl)c(=O)[nH]3)CC2)cc1 | -0.04% (inactive) | 3.09
55 | CCOc1c(Cl)cc(/C=N/O)cc1OC | -6.94% (inactive) | -20.7
56 | Cc1cc(C)nc(NS(=O)(=O)c2ccc(N/C=C\C(=O)c3cccs3)cc2)n1 | -2.27% (inactive) | 7.04
57 | CCNC(=S)Nc1cccc(Cl)c1C | 12.8% (inactive) | 23.6
58 | c1ccc(Nc2nc(-c3ccncc3)cs2)nc1 | 23.8% (inactive) | 27.6
59 | Cc1cccc(NC(=S)NCc2ccc3[nH]c4c(c3c2)CCCC4)c1 | 75.3% (active) | 51.7
60 | Cc1ccc(NC(=O)c2csc3c2CCCC3)cc1 | 11.5% (inactive) | 21.5
61 | CC1(C)CC2CC(C)(CN2c2ncnc3ccc(Br)cc23)C1 (stereo not given) | 64.4% (active) | 47.6
62 | CC1Cc2ccccc2N1C(=O)CSc1nnc(C2CC2)n1C (stereo not given) | -5.06% (inactive) | 2.15
63 | Cc1cccc(-n2nc3c(c2NC(=O)c2ccc(Br)o2)CSC3)c1C | 8.72% (inactive) | 6.28
64 | Cc1ccc(C(=O)O)cc1N1C(=O)CCCC1=O | -14.9% (inactive) | -14.6
65 | CCC(C(=O)OCC(=O)Nc1c(Cl)cc(Cl)cc1Cl)c1ccccc1 (stereo not given) | 11.1% (inactive) | -9.47
66 | CCN1CCC2(CCN(Cc3cn[nH]c3-c3ccc(OC)c(F)c3)C2)C1 (stereo not given) | -2.46% (inactive) | -5.08

Row | Structure (SMILES) | inhibition [1] | inhibition (mutant strain inhibition) [%]
67 | CNC(=S)N/N=C/c1cn(Cc2ccc(C)cc2)c2ccccc12 | 74.4% (active) | 61.2
68 | COc1ccc(CCN=C2SCC(=O)N2Cc2ccccc2)cc1OC | -7.75% (inactive) | -8.9
69 | S=C(NCCc1ccccc1)N1CCCCC1 | 8.05% (inactive) | 12.7
70 | COc1ccc(CC2(CO)CCN(Cc3cnn(C)c3)CC2)cc1 | 12.1% (inactive) | -0.62
71 | O=C(c1cc(Cl)cc(Cl)c1)N1CCC(=O)N(C(COCc2ccccc2)Cc2ccccc2)CC1 (stereo not given) | 71.4% (active) | 11.6
72 | Cc1cc([N+](=O)[O-])nn1CCCC(=O)Nc1cccnc1Cl | -5.91% (inactive) | -23.5
73 | Cc1ccc(NC(=S)NC2CCCC2)cc1 | 1.79% (inactive) | -5.24
74 | CCCNC(=O)c1ccccc1NC(=O)CSCc1ccc(OC)cc1 | 72.9% (active) | 19.6
75 | O=C(COc1ccc(S(=O)(=O)N2CCCCC2)cc1)NCc1ccccn1 | 14.7% (inactive) | 2.79
76 | CCCOc1ccc(C(=O)C(CCC(CNCC)C(=O)c2ccc(OCCC)cc2)CNCC)cc1 (stereo not given) | 72.9% (active) | 35.9
77 | COc1ccccc1NC(=S)N1CCN(C(c2ccccc2)c2ccccc2)CC1 | 58.8% (active) | 38.3
78 | Cc1ccc(OCC(=O)N/N=C\c2ccco2)c(C)c1 | 8.35% (inactive) | 16.3
79 | CCc1ccc(-c2nn(-c3ccccc3)cc2CSC(=N)N)cc1 | 90.2% (active) | 35.6
80 | CC(C)NC(=S)N1CCN(S(C)(=O)=O)CC1 | -2.96% (inactive) | 11.2
81 | O=C(c1ccc(Cl)c([N+](=O)[O-])c1)N1CCN(c2ccccc2)CC1 | 65.8% (inactive) | 70.4
82 | CCN(CC)CCNc1nc(-c2ccc(OC(F)F)cc2)c(C)s1 | 14.9% (inactive) | -3.63
83 | COCCN(C(=O)c1ccccc1F)c1c(N)n(Cc2ccccc2)c(=O)[nH]c1=O | 4.27% (inactive) | 0.13
84 | CC(=O)NC(Cc1ccccc1)C(=O)NC1CCN(c2ncccc2[N+](=O)[O-])CC1 (stereo not given) | 6.05% (inactive) | 4.93
85 | CC(NCc1nc2ccccc2n1C)C12CC3CC(CC(C3)C1)C2 (stereo not given) | 30.5% (inactive) | 16.6
